Experimental data published in PubChem BioAssay AID1159580 (chemical genetic matrix, 2015).
Where “and” joins values, the source holds several entries; their conditions need not be identical. Identical values can stand only once. The campaign covered roughly 5,500 compounds. About 2,000 (36%) were called active. About 18% were inconclusive and are not listed. Cut-off read from the data, not from the text of the source: active = normalized growth mostly below about 0.91 (no sharp cut-off); inconclusive = no clear call, values can overlap the other calls; inactive = mostly above about 0.92. This is one part of the list.

Assay: chemical genetic growth profiling, strain panel (AID 1159580);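 note: tested at 20 µM; growth read once vehicle control cultures reached saturation at 30 °C; 1 = growth at the plate median or of vehicle wells; lower values mean less growth of the strain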
Conditions: growth OD

Measured: normalized growth

CC(=O)OCC(COC(C)=O)OC(C)=O
inactive: S. cerevisiae deletion strains, locus YAL013W, strain DEP1, hits give low values 1.01 | S. cerevisiae deletion strains, locus YBR021W, strain FUR4, hits give low values 1.02 | S. cerevisiae deletion strains, locus YBR229C, strain ROT2, hits give low values 1 | S. cerevisiae deletion strains, locus YCL029C, strain bik1, hits give low values 1.03 | S. cerevisiae deletion strains, locus YDL035C, strain GPR1, hits give low values 1.02 | S. cerevisiae deletion strains, locus YDL074C, strain BRE1, hits give low values 1.02 | S. cerevisiae deletion strains, locus YDL101C, strain DUN1, hits give low values 1.02 | S. cerevisiae deletion strains, locus YDL134C, strain PPH21, hits give low values 1.01 | S. cerevisiae deletion strains, locus YDL185W, strain tfp1, hits give low values 1.01 | S. cerevisiae deletion strains, locus YDL192W, strain arf1, hits give low values 1.02 | S. cerevisiae deletion strains, locus YDR101C, strain arx1, hits give low values 1 | S. cerevisiae deletion strains, locus YDR150W, strain NUM1, hits give low values 1.01 | S. cerevisiae deletion strains, locus YDR162C, strain NBP2, hits give low values 1.01 | S. cerevisiae deletion strains, locus YDR318W, strain mcm21, hits give low values 1.01 | S. cerevisiae deletion strains, locus YDR388W, hits give low values 1.01 | S. cerevisiae deletion strains, locus YDR502C, strain sam2, hits give low values 1 | S. cerevisiae deletion strains, locus YEL061C, strain CIN8, hits give low values 1.01 | S. cerevisiae deletion strains, locus YER110C, hits give low values 1.01 | S. cerevisiae deletion strains, locus YER155C, strain BEM2, hits give low values 0.999 | S. cerevisiae deletion strains, locus YER167W, strain BCK2, hits give low values 1.01 | S. cerevisiae deletion strains, locus YGL078C, strain dbp3, hits give low values 1.01 | S. cerevisiae deletion strains, locus YGL086W, strain mad1, hits give low values 1 | S. cerevisiae deletion strains, locus YGL248W, strain PDE1, hits give low values 1.01 | S. cerevisiae deletion strains, locus YGR078C, strain PAC10, hits give low values 1.02 | S. cerevisiae deletion strains, locus YGR135W, strain pre9, hits give low values 1.01 | S. cerevisiae deletion strains, locus YGR229C, strain SMI1, hits give low values 1.02 | S. cerevisiae deletion strains, locus YGR252W, strain gcn5, hits give low values 0.969 | S. cerevisiae deletion strains, locus YHR030C, strain SLT2, hits give low values 1.01 and 0.958 | S. cerevisiae deletion strains, locus YHR079C, strain IRE1 (second series), hits give low values 1.01 | S. cerevisiae deletion strains, locus YHR079C, strain IRE1, hits give low values 0.989 | S. cerevisiae deletion strains, locus YHR094C, strain hxt1, hits give low values 1.01 | S. cerevisiae deletion strains, locus YHR129C, strain ARP1, hits give low values 1.01 | S. cerevisiae deletion strains, locus YHR200W, strain rpn10, hits give low values 1.01 | S. cerevisiae deletion strains, locus YIL066C, strain RNR3, hits give low values 1.03 | S. cerevisiae deletion strains, locus YIL073C, strain SPO22, hits give low values 1.02 | S. cerevisiae deletion strains, locus YIL125W, strain kgd1, hits give low values 1 | S. cerevisiae deletion strains, locus YIR030C, strain dcg1, hits give low values 1.01 | S. cerevisiae deletion strains, locus YJL095W, strain BCK1, hits give low values 1.02 and 0.962 | S. cerevisiae deletion strains, locus YJL134W, strain LCB3, hits give low values 1.01 | S. cerevisiae deletion strains, locus YJL168C, strain set2, hits give low values 1.01 | S. cerevisiae deletion strains, locus YJL187C, strain SWE1 (second series), hits give low values 1.03 | S. cerevisiae deletion strains, locus YJR043C, strain POL32, hits give low values 1.02 | S. cerevisiae deletion strains, locus YJR066W, strain TOR1, hits give low values 0.936 | S. cerevisiae deletion strains, locus YJR075W, strain HOC1, hits give low values 1.03 | S. cerevisiae deletion strains, locus YKL009W, strain mrt4, hits give low values 1.02 | S. cerevisiae deletion strains, locus YKL068W, hits give low values 1 | S. cerevisiae deletion strains, locus YKL085W, strain MDH1 (second series), hits give low values 1.01 | S. cerevisiae deletion strains, locus YKL085W, strain MDH1, hits give low values 1.01 | S. cerevisiae deletion strains, locus YKL190W, strain CNB1, hits give low values 1.01 | S. cerevisiae deletion strains, locus YKR001C, strain vps1, hits give low values 1.02 | S. cerevisiae deletion strains, locus YLR039C, strain RIC1, hits give low values 0.991 | S. cerevisiae deletion strains, locus YLR058C, strain SHM2, hits give low values 1.01 | S. cerevisiae deletion strains, locus YLR102C, strain apc9, hits give low values 0.997 | S. cerevisiae deletion strains, locus YLR113W, strain HOG1, hits give low values 1 | S. cerevisiae deletion strains, locus YLR262C, strain YPT6, hits give low values 1.03 | S. cerevisiae deletion strains, locus YLR268W, strain sec22, hits give low values 1.03 | S. cerevisiae deletion strains, locus YLR330W, strain CHS5, hits give low values 1.02 | S. cerevisiae deletion strains, locus YLR342W, strain FKS1 (second series), hits give low values 1.01 | S. cerevisiae deletion strains, locus YLR371W, strain rom2, hits give low values 1.01 | S. cerevisiae deletion strains, locus YLR418C, strain cdc73, hits give low values 1.02 | S. cerevisiae deletion strains, locus YML016C, strain PPZ1, hits give low values 1.01 | S. cerevisiae deletion strains, locus YML032C, strain rad52, hits give low values 1.03 | S. cerevisiae deletion strains, locus YML124C, strain tub3, hits give low values 1 | S. cerevisiae deletion strains, locus YMR078C, strain ctf18, hits give low values 1.01 | S. cerevisiae deletion strains, locus YMR223W, strain ubp8, hits give low values 1 | S. cerevisiae deletion strains, locus YMR263W, strain SAP30, hits give low values 1.02 | S. cerevisiae deletion strains, locus YMR307W, strain GAS1, hits give low values 0.998 | S. cerevisiae deletion strains, locus YNL067W, strain RPL9B, hits give low values 1.03 | S. cerevisiae deletion strains, locus YNL128W, strain TEP1, hits give low values 1.02 | S. cerevisiae deletion strains, locus YNL153C, strain GIM3, hits give low values 1.02 | S. cerevisiae deletion strains, locus YNL183C, strain NPR1, hits give low values 0.949 | S. cerevisiae deletion strains, locus YNL233W, strain BNI4, hits give low values 1.01 | S. cerevisiae deletion strains, locus YNL250W, strain rad50, hits give low values 1 | S. cerevisiae deletion strains, locus YNL271C, strain bni1, hits give low values 1.02 | S. cerevisiae deletion strains, locus YNL298W, strain CLA4, hits give low values 1.02 | S. cerevisiae deletion strains, locus YNL307C, strain MCK1, hits give low values 1.01 | S. cerevisiae deletion strains, locus YNL322C, strain KRE1, hits give low values 1.01 | S. cerevisiae deletion strains, locus YNR052C, strain pop2, hits give low values 1.01 | S. cerevisiae deletion strains, locus YOL006C, strain TOP1, hits give low values 1.05 | S. cerevisiae deletion strains, locus YOL012C, strain htz1 1.07 | S. cerevisiae deletion strains, locus YOL147C, strain pex11, hits give low values 1.01 | S. cerevisiae deletion strains, locus YOR061W, strain CKA2, hits give low values 1.01 | S. cerevisiae deletion strains, locus YOR069W, strain VPS5, hits give low values 1.01 | S. cerevisiae deletion strains, locus YOR136W, strain idh2, hits give low values 1.01 | S. cerevisiae deletion strains, locus YOR144C, strain elg1, hits give low values 0.998 | S. cerevisiae deletion strains, locus YOR184W, strain ser1, hits give low values 1.02 | S. cerevisiae deletion strains, locus YOR231W, strain MKK1, hits give low values 0.993 | S. cerevisiae deletion strains, locus YOR316C, strain cot1, hits give low values 1.01 | S. cerevisiae deletion strains, locus YPL055C, strain LGE1, hits give low values 1.06 | S. cerevisiae deletion strains, locus YPL241C, strain CIN2, hits give low values 1.01 | S. cerevisiae deletion strains, locus YPL256C, strain CLN2, hits give low values 0.989 | S. cerevisiae deletion strains, locus YPR119W, strain clb2, hits give low values 1.01 | S. cerevisiae deletion strains, locus YPR141C, strain kar3, hits give low values 1.01 | S. cerevisiae deletion strains, locus YPR163C, strain tif3, hits give low values 1.02 | S. cerevisiae deletion strains, locus YPR167C, strain met16, hits give low values 1.01 | S. cerevisiae deletion strains, strain wtn01, hits give low values 1.04 | S. cerevisiae strains, strain wild type, hits give low values 1.02
